Measured values: PubChem BioAssay AID651571 (The Scripps Research Institute Molecular Screening Center, 2012)
The campaign covered roughly 1,500 compounds. About 1,300 (87%) were called active. Rule as the data show it: active = inhibition above about 9%; inactive = the rest. The set was probably picked from earlier hits. These entries were drawn from the full list.

assay: PG9 antibody small-molecule binding – biochemical, TR-FRET, confirmation (AID 651571); conditions: at 6.7 µM, stronger effect = higher value

Structure (SMILES) | inhibition
N#CC1=C(N)Oc2c(c(=O)oc3ccccc23)C1c1ccccc1OC(=O)c1cccs1 (configuration not stated) | 20.4% (active)
CCN(CC)C(=O)c1ccc(NC(=O)c2sccc2-c2ccccc2)cc1 | 16.6% (active)
